The whole screen tested about 320,000 compounds, of which about 2,100 (0.66%) were called active. About 53% were inconclusive and are not listed. The sample holds actives, similar compounds and a random draw of the others, so the mix is not that of the screen. Calls come from the whole dose curve; as a rule, active = well fitted inhibition curve with a large enough effect in the signal ratio, with a control signal flat (not every such curve was filed as active); inconclusive = small, poorly fitted or top-dose-only effect, or effect the other way, or a change in a side signal; inactive = flat fitted curve, though single readings scatter; the % refers to the signal ratio.
Test: qHTS Assay for Lipid Storage Modulators in Drosophila S3 Cells;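 for cell number change: cells counted by Cell Tracker Red CMTPX staining in the red channel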; for lipid storage change, negative = inhibition: % is set by controls: 0 for no effect and ±100 for the full control effect
Details: BODIPY lipid droplet fluorescence, 18-24 h, cells fed with added oleic acid; cell number change: measured here: cell count max response; series mostly up to 46.1 µM
Procedure, shortened: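 Laser-scanning cytometry quantifies lipid droplet accumulation (500–530 nm total intensity; droplet/cell object ratio) in oleic acid-fed (400 uM added) Drosophila S3 cells treated with a concentration series. 20 uM Triacsin C defined 100% inhibition.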
Potency is the fitted concentration of half-maximal effect.

Structure (SMILES) | Potency | cell number change [%] | lipid storage change, negative = inhibition
CC12CC3(C)CC(C)(C1)CC(C(=O)NCC(=O)O)(C2)C3 | 1.46 µM (active) | -16.9 | –
COc1ccc2c(c1)C(C)=CC(C)(C)N2S(=O)(=O)c1ccc(C)cc1 | inactive | 5.92 | –
CCCCc1ccc(CC(=O)Nc2cc(S(=O)(=O)N3CCOCC3)ccc2O)cc1 | 20.6 µM (active) | -16.2 | –
CC(C)C(c1nnnn1C1CCCC1)N(C)C1CCCCC1 (stereo not drawn) | 5.17 µM (active) | -2.08 | –
CCn1c(CSc2nc3ccccc3s2)nnc1SCC(=O)c1ccc(O)cc1O | inactive | -7.44 | –
Nc1nonc1C(=O)N/N=C/c1ccc(Br)o1 | inactive | 5.25 | –
Cc1cc(C)cc(C(=O)Nc2cc3c4c(c2)CC(=O)N4CCC3)c1 | – | -11.8 | -15.8% [at 0.0737 µM] (inactive)
Oc1ccc(/C=N/Nc2ccnc3cc(Cl)ccc23)c(O)c1 | 29.1 µM (active) | -19.7 | –
O=C(CCCc1ccccc1)NCCc1ccccc1 | inactive | 1.1 | –
S=C(Nc1ccccn1)Nc1ccccc1Cl | inactive | -6.96 | –
Cc1nc2c(sc(=S)n2Cc2ccco2)c(=O)n1CC(=O)Nc1ccccc1Cl | inactive | 8.56 | –
Cc1cccc(C(CC(=O)N2CCCCC2)c2ccccc2)c1O (stereo not drawn) | inactive | -18.8 | –
CCOc1ccccc1NC(=O)C1CCCN(S(=O)(=O)c2ccc(-n3cnnn3)cc2)C1 (stereo not drawn) | inactive | 20.5 | –
OC(CN1CCN(Cc2ccccc2)CC1)c1ccc(F)cc1 (stereo not drawn) | inactive | 22.1 | –
O=C(O)c1cc(-c2ccccc2)n[nH]1 | inactive | -6.51 | –
Cc1cc(C)c(Cn2c3ccccc3c3cnn(CC(=O)NCc4ccccn4)c(=O)c32)c(C)c1 | 14.6 µM (active) | 17.6 | –
Cc1cc2c(cc1S(=O)(=O)N(C)Cc1ccccc1)n(C)c(=O)c(=O)n2C | inactive | -28.5 | –
COc1ccc(CN(C)S(=O)(=O)c2nnc(NC(=O)c3cccc(F)c3)s2)cc1 | inactive | – | –
COc1ccc(-c2cc(C(=O)N3CC4(C)CC3CC(C)(C)C4)no2)cc1OC (stereo not drawn) | inactive | -3.22 | –
COc1cc2ccccc2cc1C(=O)NC(=S)Nc1cccc(C(=O)O)c1 | inactive | 12.5 | –
CC(C)(C)NCC(O)COc1c(F)cc(Br)cc1F (stereo not drawn) | 29.1 µM (active) | -21.9 | –
CC(C)c1ccc(C(O)P(=O)(OCc2ccccc2)c2ccc(N(C)C)cc2)cc1 (stereo not drawn) | inactive | 1.68 | –
Cc1onc(-c2ccccc2Cl)c1C(=O)Oc1cc(N)n(S(=O)(=O)c2ccc(F)cc2)n1 | inactive | -4.68 | –

Structure (SMILES) | Potency | cell number change [%] | lipid storage change, negative = inhibition
O=C(O)c1c(Cl)nc2ccccn12 | 4.61 µM (active) | -7.31 | –
C=C(C)Cn1c(-c2ccncc2)n[nH]c1=S | inactive | -24.7 | –
CCOC(=O)C1=C(C)NC(=O)NC1C (stereo not drawn) | 5.17 µM (active) | -10.2 | –
CCOC(=O)C(=O)C1=C(N2CCOCC2)/C(=C\c2cccc([N+](=O)[O-])c2)CC1 | inactive | -9.52 | –
CCCCCCCCOC(=O)CCn1[nH]c(=O)c2ccccc2c1=O | inactive | -16.3 | –
O=C(O)COc1ccc(/C=N/NC(=O)C(O)(c2ccccc2)c2ccccc2)cc1 | inactive | 7.99 | –
CC1=CC(C)(C)N(C(=O)CSc2nnc(N)s2)c2cc(C)c(C)cc21 | inactive | 6.05 | –
O=C(CN1CCN(S(=O)(=O)c2ccccc2)CC1)Nc1ccc(Cl)c(Cl)c1 | inactive | 16.9 | –
O=C1/C(=C/c2cccnc2)CCc2c1[nH]c1ccccc21 | inactive | -5.69 | –
CCOc1ccc(NC(=S)N2C3CCCC2CC(NC(=O)C2CC2)C3)cc1 (stereo not drawn) | inactive | 11.2 | –
COc1ccc(/C=C2\SC(=S)N(CCCC(=O)N3CCCCC3CCO)C2=O)cc1 (stereo not drawn) | inactive | -3.77 | –
CCc1nc2nc(C)c(NS(=O)(=O)c3ccc(C4CCCCC4)cc3)c(=O)n2[nH]1 | inactive | – | –
CCc1cc(=O)oc2cc(OCC(=O)NCCCN3CCCC3=O)ccc12 | inactive | 3.54 | –
COc1ccc(NC(=O)CCCNC(=O)Cn2cnc3sc(C)c(C)c3c2=O)cc1OC | inactive | 19.7 | –
CC(C)C(C(=O)NCC1CCCO1)N(C(=O)CNS(=O)(=O)c1ccccc1)c1ccc(F)cc1 (stereo not drawn) | inactive | 10.5 | –
CC(C)c1c(C(=O)N/N=C/c2cccc(OCc3ccc(F)cc3)c2)nnn1-c1nonc1N | inactive | 11.8 | –
O=C1/C(=C/c2ccccc2)SC(=S)N1CC(=O)N1CCCCC1c1cccnc1 (stereo not drawn) | inactive | 6.85 | –
CN(C(=O)C1CCOC1)c1nnc(-c2cnccn2)s1 (stereo not drawn) | – | 10.4 | -5.36% [at 9.22 µM] (inactive)
CC1(C)N=C(/C=N/O)C=[N+]1[O-] | 6.51 µM (active) | -9.07 | –
COc1ccc(CN2C(=O)c3cccnc3C2=O)cc1S(=O)(=O)N(C)c1ccc(C)cc1 | inactive | 8.02 | –
Cc1cc(C)cc(NC(=O)CN2CCN(c3ccccn3)CC2)c1 | 16.4 µM (active) | -2.33 | –
Cc1cc(S(=O)(=O)NCc2ccccc2)ccc1OCC(=O)NCc1ccncc1 | inactive | 13.5 | –
O=C(O)CN1C(=O)SC(Nc2ccccc2)C1=O (stereo not drawn) | inactive | 7.54 | –

Structure (SMILES) | Potency | cell number change [%] | lipid storage change, negative = inhibition
COc1ccc(S(=O)(=O)Nc2ccccc2C(=O)N2CCOCC2)cc1C | inactive | -5.26 | –
N=c1c(S(=O)(=O)c2ccc(Cl)cc2)cc2c(=O)n3ccccc3nc2n1C1CCCC1 | 13 µM (active) | – | –
COc1cccc(C(=O)Nc2ccc3ccccc3c2)c1 | inactive | 24 | –
CSc1ccc(Cl)c(C(=O)N2CCOc3ccccc32)c1 | inactive | -26.8 | –
O=C(CCN1C(=O)C2C3C=CC(C3)C2C1=O)NC1CCCCC1 (stereo not drawn) | inactive | – | –
Cc1ccc(NC(=O)c2sc3nc4c(c(-c5ccco5)c3c2N)CCC4)cc1 | inactive | -11.1 | –
CCN1C(=O)/C(=C2\SC(N3CCCCC3)=NC2=O)c2ccccc21 | inactive | -29.3 | –
O=C(CC12CC3CC(CC(C3)C1)C2)Nc1c(F)cccc1F | inactive | -17.2 | –
CC1CCCC(C)N1C(=O)Cn1cc(C#N)c2ccccc21 (stereo not drawn) | inactive | 9.53 | –
O=C(CCCN1C(=O)c2ccccc2C1=O)Nc1ccc(Br)cn1 | inactive | 16.2 | –
O=C(O)CCC(=O)OCC1CCCCC1 | inactive | 6.49 | –
O=C(Cn1c(NCCCO)nc2ccccc21)c1ccc(F)cc1 | inactive | 11.9 | –
O=C(Cn1cc([N+](=O)[O-])cn1)Nc1nccs1 | inactive | 10.2 | –
Cc1cccc(NC(=O)C2CCN(S(=O)(=O)c3cccs3)CC2)n1 | inactive | – | –
O=C1S/C(=C\c2ccccc2)C(=O)N1CC(O)Cn1c2ccccc2c2ccccc21 (stereo not drawn) | 9.2 µM (active) | 8.53 | –
CCc1ccc(C(=O)C(C)OC(=O)Cc2n[nH]c(=O)c3ccccc23)cc1 (stereo not drawn) | 13 µM (active) | -26.4 | –
Cc1[nH]c(C)c(S(=O)(=O)Nc2ccc(OC(F)(F)F)cc2)c1C(=O)N1CCCCC1 | 4.11 µM (active) | -12.7 | –
CC(=O)c1c2c3c(cccc3n(C)c1=O)C(=O)c1ccccc1-2 | inactive | -3.04 | –
S=C(NCCc1ccccc1)NN=C1CCCCCC1 | inactive | -23.7 | –
CCN(C(=O)CCC(=O)N(CC)c1ccccc1)c1ccccc1 | inactive | -0.108 | –
O=C(N1CCCCC1)C12CC3CC(C1)CC(C(=O)N1CCCCC1)(C3)C2 | inactive | 5 | –
CCOc1ccc(S(=O)(=O)N2CCCC(C(=O)N3CCOCC3)C2)cc1C (stereo not drawn) | 2.31 µM (active) | -23.5 | –
COc1ccc(/C(O)=C2/C(=O)C(=O)N(CCCN(C)C)C2c2ccccc2)cc1Cl (stereo not drawn) | 13 µM (active) | 2.04 | –

Structure (SMILES) | Potency | cell number change [%] | lipid storage change, negative = inhibition
COc1ccc(-c2cc(C(=O)N3CCOCC3)no2)cc1OC | inactive | -3.96 | –
CCC(C)COC(c1ccccc1)(c1ccccc1)C(Oc1nc(C)cc(C)n1)C(=O)O (stereo not drawn) | inactive | – | –
O=C(c1ccccn1)N1CCN(c2ccc(C(F)(F)F)cn2)CC1 | inactive | -1.5 | –
N=c1n(CCN2CCCCC2)c2ccccc2n1CC(O)c1ccco1 (stereo not drawn) | inactive | 15.8 | –
CS(=O)(=O)Oc1ccc(/C=C2\C(=N)N3N=C(CC(=O)N4CCOCC4)SC3=NC2=O)cc1Cl | inactive | 6.05 | –
CC(Sc1nccn1C)C(=O)c1ccc(Br)cc1 (stereo not drawn) | 18.4 µM (active) | 8.97 | –
COc1ccc(CN2c3cc(S(=O)(=O)N4CCOCC4)ccc3N3CCCC32)cc1 (stereo not drawn) | 16.4 µM (active) | 1.21 | –
CC(=O)c1ccc(NC(=O)Cn2cnc(S(=O)(=O)N3CCOCC3)c2)cc1 | inactive | -2.31 | –
CCOC(=O)C1=C(C)NC(=O)NC1c1ccc(OC(C)C(=O)O)c(OC)c1 (stereo not drawn) | inactive | 0.405 | –
O=C(COc1ccc(Cl)cc1)N(Cc1ccco1)C1CCS(=O)(=O)C1 (stereo not drawn) | inactive | 5.12 | –
CCOc1ccc(S(=O)(=O)N2CCC(C(=O)N3CCN(c4ccccc4)CC3)CC2)cc1 | inactive | -5.41 | –
O=C1C2C3c4ccccc4C(c4ccccc43)C2C(=O)N1/N=C/c1cccc(O)c1 (stereo not drawn) | inactive | 9.29 | –
C=CCN(Cc1cn(C)nc1-c1cccc(Cl)c1)C1CCS(=O)(=O)C1 (stereo not drawn) | inactive | -4.76 | –
CCN(CC)S(=O)(=O)c1cc(OC)c(Cl)cc1OC | inactive | 14.5 | –
CCOc1ccc(NC(=O)c2ccco2)cc1S(=O)(=O)N1CCCC1 | inactive | 3.85 | –
CCOc1ccc2nc(N3C(=O)/C(=C/c4ccc(Cl)cc4)NC3=S)sc2c1 | inactive | 13.8 | –
COc1ccc(CCNC(=O)CC2Nc3cc(C)c(C)cc3NC2=O)cc1OC (stereo not drawn) | inactive | 21.5 | –
COc1cc(-c2nc(CCNC(=O)c3ccco3)cs2)cc(OC)c1OC | 18.4 µM (active) | -3.07 | –
CCOC(=O)CN1NC2(CCC(C(C)(C)C)CC2)NC1=S (stereo not drawn) | inactive | 0.162 | –
COCC(=O)N1CCC(Oc2ccc(C(=O)NCc3cnc(C)cn3)cc2)CC1 | inactive | 0.0828 | –
CCN(CC)S(=O)(=O)c1ccc2oc(C(=O)NC3CC3)c(C)c2c1 | inactive | -10.9 | –
CCCC[N+](CC#CCO)(CC#Cc1ccccc1)CCCC | inactive | 24.4 | –
CCOC(=O)c1ccc(NC(=O)Cn2c(=O)oc3ccccc32)cc1 | inactive | 2.64 | –

Source: PubChem BioAssay AID2685 (National Center for Advancing Translational Sciences (NCATS), 2010)
